# In the library only some 3.7% were active in any assay of this set; here they are far more common.
# tim10-1 inh – growth inhibitors of tim10-1 mutant yeast, primary screen, luminescence, uHTS | S. cerevisiae tim10-1 ts strain growth, BacTiter-Glo, 24 h | AID 463190, 2010 | inhibition, % at 20 µM | actives 2.2% (n = 330,000);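 active means inhibition of at least 40%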;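 further: mutant grown at 25 °C; 0% = DMSO wells with yeast and 100% = wells holding no yeast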
# TIM10 inh – growth inhibitors of isogenic TIM10 control yeast, primary screen, counter-screen for tim10-1 yeast inhibitor project, luminescence, uHTS | S. cerevisiae TIM10 strain growth, BacTiter-Glo luminescence, 24 h | inhibition, % at 10 µM | AID 463195, 2010 | actives 1.4% (n = 330,000);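 active means inhibition of 40% or more at the single tested concentration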;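 further: wild-type TIM10 isogenic control strain grown at permissive 25 °C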
# Rce1 inh – yeast Rce1p protease inhibitors, primary screen, biochemical, fluorescence, cell-free homogeneous. CAAX prenyl protease 2 (Saccharomyces cerevisiae (strain ATCC 204508 / S288c)), Q03530. yeast membranes, quenched prenylated peptide cleavage fluorescence. calls only. actives 0.27% (n = 290,000);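 active means fall in fluorescence gain of 50% or more versus controls, with final raw signal at or below 3038400; inconclusive means same 50% fall but final raw signal above 3038400; inactive means fall in fluorescence gain under 50%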;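 further: plate controls were neutral control wells for no effect and wells lacking membranes for full effect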
# Target sequence (Q03530 whole entry, looked up): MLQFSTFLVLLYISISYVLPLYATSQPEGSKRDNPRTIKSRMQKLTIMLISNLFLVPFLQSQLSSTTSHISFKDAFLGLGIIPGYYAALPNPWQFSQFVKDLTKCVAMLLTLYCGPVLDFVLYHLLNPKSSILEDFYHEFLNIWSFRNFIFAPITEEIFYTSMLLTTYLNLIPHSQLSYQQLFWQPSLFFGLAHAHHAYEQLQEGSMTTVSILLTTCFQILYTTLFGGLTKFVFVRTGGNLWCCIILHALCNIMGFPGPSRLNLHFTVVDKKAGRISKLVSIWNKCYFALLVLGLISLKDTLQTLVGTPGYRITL
# tim23-1 inh – growth inhibitors of tim23-1 mutant yeast, primary screen, luminescence, uHTS; AID 463212, 2010; actives 1.3% (n = 330,000); S. cerevisiae tim23-1 growth, BacTiter-Glo luminescence, 24 h; inhibition, % at 20 µM;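 active means growth inhibition of the mutant yeast at or above 50%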;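 further: temperature-sensitive mutant grown at 25 °C; plate controls were DMSO-treated mutant yeast for no effect and medium wells lacking yeast for full effect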
# PfHsp90 yeast 2 – growth inhibition of PfHsp90-expressing yeast, primary screen, antimalarial PfHsp90 inhibitor project, S. cerevisiae, BacTiter-Glo luminescence, single point, set 2; BacTiter-Glo ATP, 48 h; yeast lacking PDR1 and PDR3 efflux regulators; inhibition, % at 9.4 µM; actives 0.32% (n = 310,000); AID 504621, 2011;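 active means every replicate shows inhibition above about 80%, whatever the replicate mean, limit read from the data; inconclusive means mean inhibition reaches the set limit but some replicate falls short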;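 further: 0% = DMSO neutral controls and 100% = 20 µM radicicol positive controls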
# tim10-1 confirm – growth inhibitors of tim10-1 mutant yeast, confirmation, single concentration, luminescence, S. cerevisiae; shares compounds with tim10-1 inh; S. cerevisiae tim10-1 ts strain growth, BacTiter-Glo, 24 h; inhibition, % at 20 µM; actives 56% (n = 7,400); AID 463213, 2010;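 active means inhibition of yeast growth at or above a set limit in either of two repeat tests at 20 µM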;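 further: tim10-1 mutant grown at permissive 25 °C to find synthetic lethal compounds; 0% = DMSO yeast wells and 100% = medium wells without yeast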
# Active calls of the source: *; i = inactive; ? = inconclusive; . = no result shown.
SMILES,tim10-1 inh,TIM10 inh,Rce1 inh,tim23-1 inh,PfHsp90 yeast 2,tim10-1 confirm
CC1CCCC(NC(=O)COC(=O)Cc2ccc(Cl)cc2)C1C (configuration not stated),7,4,.,29,24,.
COc1cccc(NC(=S)N(Cc2ccc(C(=O)O)cc2)Cc2ccc(OC)c(OC)c2)c1,-2,3,i,8,-5,.
Cc1ccc(C2=NN(C(=O)C3CCCO3)C(c3ccco3)C2)cc1 (configuration not stated),41*,9,i,28,12,19
CCOC(=O)N1CCN(S(=O)(=O)Cc2ccccc2)CC1,6,5,i,-6,-16,.
OCC1(Cc2cccc(Cl)c2)CCCN(Cc2ccc3cc(F)ccc3n2)C1 (configuration not stated),48*,23,i,33,-6,21
CCCCn1c(N)c(N(CC(C)C)C(=O)c2cc3c(s2)CCC3)c(=O)[nH]c1=O,4,4,i,5,21,.
CCCC1(c2ccccc2)NC(=O)N(CC(=O)Nc2cc(OC)cc(OC)c2)C1=O (configuration not stated),15,-3,i,15,-15,.
Oc1ccccc1C1CCCCC1c1ccccc1 (configuration not stated),.,.,i,.,-21,.
CCN(C(=O)CSc1n[nH]c(N)n1)c1cccc2ccccc12,-9,11,.,1,13,.
CCOC(=O)c1ccc(N2C(=O)CC(C(=O)OC)=C2C)cc1,54*,-6,i,11,26,38*
Cc1ccc(NC(=O)COC(=O)C2CC(=O)N(Cc3ccccc3)C2)cc1F (configuration not stated),0,-5,i,10,-4,.
CCc1cc2ccc(OC)cc2nc1SCC(=O)NNC(=O)c1ccco1,43*,26,i,49,-15,24
CCSc1ccc2c(c1)N(CCCN1CCN(C)CC1)c1ccccc1S2,42*,17,.,24,13,31*
O=C(C1CC1)N1CCc2cc(Br)cc(S(=O)(=O)N3CCN(c4ccccn4)CC3)c21,44*,10,i,28,17,37*
COc1ccc(C2CC(=O)c3cnc(Nc4cc(C)cc(C)c4)nc3C2)cc1 (configuration not stated),46*,36,i,30,.,27
CCSc1ccc2nnc(-c3cccc(F)c3)n2n1,40*,33,i,38,-13,34*
CCOC(=O)c1ccc(N2C(=O)C=CC2=O)cc1,82*,14,i,23,130*,92*
COc1cc(/C=C(\C#N)c2nc3c(s2)CCCC3)ccc1O,44*,31,i,34,.,12
CC1Cc2ccccc2N1C(=S)NC(=O)c1ccco1 (configuration not stated),40*,34,i,13,3,36*
CN(C(=O)c1ccccc1C(=O)OCC(=O)Nc1ccc(S(N)(=O)=O)cc1)c1ccccc1,-3,-5,i,18,-16,.
O=C(N=C1SCC(=O)N1c1ccccc1Cl)c1ccccc1,42*,8,i,35,8,24
CC(=O)Nc1ccc(NC(=O)COC(=O)/C(=C/c2ccccc2)n2nnnc2C)cc1,-3,11,i,4,24,.
CCN(CC1COc2ccccc2O1)C(=S)Nc1ccc(F)cc1 (configuration not stated),45*,32,i,47,11,30
COc1cccc(/C=N/n2c(C)nc3ccccc32)c1OC,44*,39,i,48,3,31
Cc1n[nH]c(C)c1Sc1ccccc1N=Cc1cc(Cl)cc([N+](=O)[O-])c1O,22,10,i,22,-27,.
SMILES,tim10-1 inh,TIM10 inh,Rce1 inh,tim23-1 inh,PfHsp90 yeast 2,tim10-1 confirm
Cc1cccc(C)c1N1CCN(c2ccc3nnc(C(F)(F)F)n3n2)CC1,18,15,i,32,.,.
COc1ccc(Nc2nc(N)c(C(=O)c3ccc(OC)cc3)s2)cc1,44*,20,i,37,-42,0
CCOC(=O)c1c(CSc2ccc(C)cc2)oc2ccc(O)cc12,40,-10,i,16,3,4
CCc1c(C(=O)NCc2ccccc2Cl)[nH]c(C)c1C(C)=O,56*,-5,i,12,2,-5
CCOc1ccccc1NC(=O)c1ccc(NC(=O)C2CCCO2)cc1 (configuration not stated),10,-3,.,7,0,.
Cc1ccccc1CSCC(=O)NNC(=S)NCC1CCCO1 (configuration not stated),-1,2,i,7,1,.
CC1CCC(n2c(=S)[nH]c3ccccc3c2=O)CC1 (configuration not stated),27,21,i,8,-8,.
CC(C)N1CCc2c(sc(NC(=O)c3cc(-c4cccs4)nc4ccccc34)c2C(N)=O)C1,16,24,i,44,1,.
COc1cccc2cc(C(=O)OCc3ccccc3)c(=O)oc12,42*,24,i,45,7,23
COc1ccccc1-n1c(SCC(=O)c2ccc(O)cc2O)nc2cc([N+](=O)[O-])ccc21,41*,4,i,39,-43,29
O=C(Cc1c(F)cccc1Cl)N1CCOCC1,3,-3,i,6,-17,.
O=C(NCc1ccco1)c1cccn2c(=O)c3sccc3nc12,40*,21,i,16,4,19
CC(C)N(C(=O)COC(=O)c1cccc(S(=O)(=O)N2CC3(C)CC2CC(C)(C)C3)c1)C(C)C (configuration not stated),22,31,.,30,.,.
Cc1ccc2nc(SCC(=O)Nc3cc(C(C)(C)C)nn3-c3ccccc3)[nH]c2c1,44*,24,i,21,-1,25
CC(=O)c1cccc(OCCCOc2cccc3cccnc23)c1,22,19,i,44,-11,.
COc1ccc(-c2nc(C)ncc2-c2ccccc2)c(O)c1,41*,5,i,23,-35,17
COc1ccc(N2CCN(c3cc(C)nc4ccc(OC)cc34)CC2)cc1,43*,13,i,25,9,8
CN1CCN(c2cc(N3CCc4ccccc4C3)c(F)cc2[N+](=O)[O-])CC1,48*,30,i,34,-10,39*
CS(=O)(=O)c1ccc(Cl)c(NC(=O)COC(=O)COc2ccc3c(c2)CCC3)c1,10,-2,i,5,.,.
COc1ccc(C(=O)Oc2ccc3c(c2)OCO3)cc1OC,42*,11,i,17,25,30

# High-throughput results (PubChem BioAssay)
